The values that follow come from ChEMBL document CHEMBL3988442, “University of Dundee, Small-Polar-MMV Screening Library” (2021).

The campaign covered roughly 48,000 compounds. About 13,000 (27%) showed an effect of 50% or more. The list shows a part of the results.

The test has as its system Wolbachia pipientis. The test can be described thus: Anti-Wolbachia Cell-Based Screen. The following applies: 5 µM. More on the design: scale not given: in the data most compounds retested in dose-response had high values. The class given is functional.
For the compound `c1cnn(CC2CN(c3ncnc4sccc34)CCO2)c1` (configuration not stated), the “Percent Effect” value was determined as -13.3%.
With `O=C(NCCN1CCNCC1)c1c(O)c2ccccc2[nH]c1=O` the figure was 23.98%; with `Cc1nn(C)c(C)c1C1COCCN1C(=O)c1ccccc1` (configuration not stated), -4.407%.
On to `O=C(NS(=O)(=O)c1ccc(C2CCCCC2)cc1)C1COCCO1` (configuration not stated), for which the “Percent Effect” value is -16.34%.
Turning to `Cc1ccc(C(F)(F)F)cc1NC(=O)C1CCCN1` (configuration not stated), the “Percent Effect” value was 84.86%.
For `O=C(CCCNC(=O)C1CC1)Nc1cnn(-c2ccccc2Cl)c1` the value was 2.837%.
`Cc1ccc(N2CCCC(N(C)Cc3nnc(C4CC4)o3)C2)nn1` (configuration not stated): the “Percent Effect” value is -13.84%.
For `OC[C@H]1CN(Cc2c(Cl)cncc2Cl)C[C@H]1CN1CCCC1` the value was -2.945%.
With `CCOC(=O)C1(Cc2cccc(OC)c2)CCCN(Cc2ncc[nH]2)C1` (configuration not stated) the figure was 25.22%; with `Cc1ccoc1C(=O)N1C[C@@H]2COC[C@]2(COCc2cccnc2)C1.O=C(O)C(F)(F)F`, -8.448%.
With `CC(C)N1CCCC2(CCN(C(=O)CCCn3cncn3)C2)C1=O` (configuration not stated) the figure was 0.7052%; with `Cc1ccc(CN2CC[C@H]3CO[C@H](CN4CCCC4)[C@H]3C2)o1.O=C(O)C(F)(F)F.O=C(O)C(F)(F)F`, -21.11%.
Consider `Cc1cc(C)n(CC2CCCN2C(=O)c2cccnc2N(C)C)n1` (configuration not stated), for which the “Percent Effect” value worked out at 118%.
With `c1cnc(NCc2n[nH]c3c2CCN(Cc2ccncc2)C3)nc1` the figure was -7.099%.
`O=C(NCC1(CO)CC1)c1ccccc1Cl`: the “Percent Effect” value is reported as 3.943%.
In the case of `CC(Cn1cccn1)NS(=O)(=O)Cc1ccccc1` (configuration not stated), the “Percent Effect” value was -19.72%.
For `COCCN(Cc1ccoc1)C(=O)c1c(F)cccc1F` the value was 126.9%; for `Cc1csc(N2CCCN(C(=O)c3c(C)oc(C)c3C)CC2)n1`, 12.08%.
On to `Cc1cc(CN(C)Cc2cc3c(cc2OC(F)F)OCO3)on1`, for which the “Percent Effect” value is -6.74%.
With `CCN(CC)CC[C@H]1CN(C(=O)NC2CCCCC2)CC[C@H]1CC(=O)O` the figure was -0.6664%.
For `Cc1cccc2nc(CSCc3nnnn3C(C)C)cn12` the value was -17.34%; for `COCCNC(C)c1ccc(-c2cccnc2)cc1` (configuration not stated), -4.646%.
As for `CCOc1ccc(NC(=O)c2[nH]c(C)cc2C)cc1CO`, the “Percent Effect” value was -6.246%.
Take `COCCN1CCC(CN(C)c2nc3c(s2)c(C)nn3C)C1` (configuration not stated): the “Percent Effect” value is -0.8373%.
As for `CCCc1cc(=O)[nH]c(-c2cccc(CN3CCN4CCCC4C3)c2)n1` (configuration not stated), the “Percent Effect” value is listed as -7.506%.
As to `Cc1ccccc1C(=O)NC[C@@H]1CCN(C(=O)C2(O)CCCC2)C[C@H]1O`, the “Percent Effect” value is given as -6.733%.
With `CC(C)(CNC(=O)C1CCCN1S(C)(=O)=O)N1CCOCC1` (configuration not stated) the figure was 0.9982%; with `Cc1nnc(SCC(=O)N2CCC3(CC2)c2ccccc2CC3O)o1` (configuration not stated), -11.87%; with `COc1ccc(C2CC(=O)Nc3c2nc2n3CCCC2)cc1OC` (configuration not stated), 9.396%.
As for `CC(C)C(=O)Nc1ccc(Oc2ccc3c(c2)OCO3)nc1`, the “Percent Effect” value was found to be 107.3%.
With `Cc1ccc(N2CCCC3(COCCN(c4nccs4)C3)C2)nn1.O=C(O)C(F)(F)F.O=C(O)C(F)(F)F` (configuration not stated) the figure was -0.6863%.
For `O=C(c1ccnc(N2CCOC(c3ccc(Cl)cc3)C2)c1)N1CCCC1` (configuration not stated) the value was 5.063%; for `O=C(CCCc1ccccn1)NCC(O)c1ccccc1Cl` (configuration not stated), 8.067%.
With `Cc1ccc(C(=O)NS(=O)(=O)Cc2ccon2)c(C)c1` the figure was -32.05%; with `CS(=O)(=O)N1CCCC1CS(=O)(=O)c1ccccc1` (configuration not stated), 121.3%; with `NC(=O)c1ccc(C(=O)N2CCCCC2Cn2cccn2)s1` (configuration not stated), 92.92%.
With `CCC(=O)NCC(=O)NCC(C)(C)c1cccc(Br)c1`, the “Percent Effect” value was 13.04%.
For `COCCOc1ccc(F)cc1NCc1nc2ccccc2n1C` the value was 110.1%; for `CC(C)c1cc(C(=O)N2CCCN(CCCc3ccccc3)CC2)[nH]n1`, 0.07047%; for `Cn1cc(N)c(-c2nnc3n2CCCC3)n1`, 140.1%.
For `Cc1nsc(C(=O)N2CCc3ccccc3C2)n1`, the “Percent Effect” value is reported as 14.75%.
Turning to `O=C(NCCn1ccnc1)NCC(c1ccco1)N1CCCCC1` (configuration not stated), the “Percent Effect” value was found to be -2.241%.
For `COCCCN1CC2(CCCCN2C(=O)COC)CC1=O` (configuration not stated) the value was -19.41%; for `CSc1ccc(C(=O)C2CCCN(C(=O)CCCn3cncn3)C2)cc1` (configuration not stated), 89.8%; for `Cc1ccc(C(=O)N2CCN(c3ncnc4nc(N)ccc34)CC2)cc1`, -17.64%.
For `Cn1ccnc1CN1CCCN(C(=O)c2ccc3[nH]cnc3c2)CC1` the value was 100.5%.
For `O=C(O)C(F)(F)F.OCCN1CCC(F)(F)C2(CCN(c3cnccn3)C2)C1` (configuration not stated) the value was 101.7%.
As for `CCC(=O)N1CCC2(COCc3c(C)nc(N(C)C)nc32)C1` (configuration not stated), the “Percent Effect” value is 5.169%.
With `O=C1CC(c2ccc(C(=O)O)cc2)c2ncn(-c3ccccc3Cl)c2N1` (configuration not stated) the figure was 2.095%; with `CCOCC1c2c(ncn2C(C)C)CCN1C(=O)CC` (configuration not stated), -9.692%.
Consider `CCc1nc(CN2CCCC(NCc3ccc(C(N)=O)cc3)C2)no1` (configuration not stated), for which the “Percent Effect” value was found to be -8.136%.
With `Cc1cnn(-c2ccc(S(=O)(=O)N(C)CC(F)F)cc2F)c1`, the “Percent Effect” value is on record as 2.178%.
For `O=C(NCC1CN(c2ncccn2)Cc2nccn2C1)c1cccnc1.O=C(O)C(F)(F)F` (configuration not stated) the value was 8.129%.
For `CS(=O)(=O)N1CC(c2nc[nH]n2)c2cc(C(=O)NC3CC3)ccc21` (configuration not stated) the value was -11.05%; for `Cn1ccnc1CN1CCC2(CC1)CN(Cc1ccccc1)C(=O)CO2.O=C(O)C(F)(F)F`, -7.87%.
For `CCC(=O)NCc1cc(Br)c(OC)c(OC)c1` the value was -2.986%; for `Cc1nc(-c2ccccc2)n(CC(=O)NC2CCCC2)n1`, 94.43%; for `CN(C)C(=O)C1CCCN(C(=O)c2ccccc2-n2cc(CN)cn2)C1` (configuration not stated), 125.8%.
In the case of `COc1cccc(CN2CC[C@H](c3nnc(C)o3)C2)c1`, the “Percent Effect” value is 12.81%.
In the case of `Cc1noc(C)c1CN(C)c1nc(C2CCCC2)nc2c1cnn2C`, the “Percent Effect” value is on record as 118.2%.
For `Cn1cc(CN2C[C@@H]3CN(C(=O)c4cccn4C)CCO[C@@H]3C2)cn1`, the “Percent Effect” value is 94.4%.
For `CCc1nnc(CN2CCc3[nH]c(-c4ccc(OC)cc4)nc3C2)o1` the value was -0.2672%.
For the compound `Cc1c(C(=O)N2CC(=O)N(C)C2)nnn1-c1cccc2cccnc12`, the “Percent Effect” value is -0.5272%.
With `CC(C)CC(O)C1CCN(Cc2cnc(-c3cccs3)nc2)CC1` (configuration not stated) the figure was 3.832%; with `COc1ccc(S(=O)(=O)Cc2noc(CC(C)C)n2)cc1`, -2.844%; with `N[C@@H]1CC[C@H](C(=O)NCCc2nc(-c3ccccc3)cs2)C1`, 11.72%.
Turning to `COc1ccc(S(=O)(=O)N2CCN(C)c3ncccc3C2)cc1.O=C(O)C(F)(F)F`, the “Percent Effect” value is 100.8%.
